35 compounds from ChEMBL document CHEMBL3433997, “St. Jude Leishmania screening dataset” (2016) can be followed below.

SMILES strings stand for the structures.

What all share (format): functional
For assay [1], the target named is Solute carrier family 2, facilitated glucose transporter member 1 (Homo sapiens) (UniProt P11166). Kind of assay: ST_JUDE_LEISH: Cytotoxicity at 2uM final concentration against transgenic Leishmania Mexicana promastigotes LmGLUT1 that are glucose transport deficient and complemented with the human glucose transporter GLUT1. Activity is measured by DNA content using SYBR green in vitro.
Chain of Solute carrier family 2, facilitated glucose transporter member 1 (Homo sapiens) (P11166 whole entry): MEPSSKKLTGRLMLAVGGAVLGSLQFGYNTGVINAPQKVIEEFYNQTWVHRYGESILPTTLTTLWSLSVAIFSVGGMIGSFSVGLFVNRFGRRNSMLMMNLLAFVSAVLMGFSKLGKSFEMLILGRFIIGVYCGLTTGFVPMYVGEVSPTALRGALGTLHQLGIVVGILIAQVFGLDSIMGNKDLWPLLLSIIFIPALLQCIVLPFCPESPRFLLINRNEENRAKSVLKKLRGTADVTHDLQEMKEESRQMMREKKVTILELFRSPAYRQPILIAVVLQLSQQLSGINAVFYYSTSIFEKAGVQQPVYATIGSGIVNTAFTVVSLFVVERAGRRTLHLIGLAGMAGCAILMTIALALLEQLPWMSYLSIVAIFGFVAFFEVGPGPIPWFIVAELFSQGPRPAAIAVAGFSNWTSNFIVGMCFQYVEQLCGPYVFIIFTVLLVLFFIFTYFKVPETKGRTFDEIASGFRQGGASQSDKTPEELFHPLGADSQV

For assay [2], the target named is Hexose transporter 1 (Plasmodium falciparum) (UniProt O97467). Kind of assay: ST_JUDE_LEISH: Cytotoxicity at 2uM final concentration against transgenic Leishmania Mexicana promastigotes LmPfHT that are glucose transport deficient and complemented with the Plasmodium falciparum hexose transporter. Activity is measured by DNA content using SYBR green in vitro.
Assay [3] deals with Glucose transporter (Leishmania mexicana) (UniProt O61059). Kind of assay: ST_JUDE_LEISH: Cytotoxicity at 2uM final concentration against transgenic Leishmania Mexicana promastigotes LmGT2 that are glucose transport deficient and complemented with the L. Mexicana glucose transporter 2. Activity is measured by DNA content using SYBR green in vitro.

As to `O=C(/C=C/c1ccc(Cl)c(Cl)c1)NCCCCCCN1CCN(C(=O)Nc2cccc(Cl)c2)CC1`, the inhibition in assay [1] is 0.57%; in assay [2], 1.97%; in assay [3] it was 3.02%.

Consider `Cc1ccccc1C1CCN(C2CCC(NC(=O)/C=C/c3cc(F)ccc3C(F)(F)F)CC2)CC1` (stereo not given), for which the inhibition in assay [1] is 0.1%; in assay [2], -0.94%; in assay [3], 1.99%.

For the compound `Cc1ccc(C(=O)NC2CC2)cc1-c1ccc2c(cnn2S(=O)(=O)c2ccc(F)cc2)c1`, the inhibition in assay [1] was 3.39%; in assay [2] it was 3.78%; in assay [3], 0.4%.

As for `Cc1cc(C)cc(OCC(O)CN(CCN2CCOCC2)C(=O)Nc2ccc(Br)cc2)c1` (stereo not given), the inhibition in assay [1] is 12.2%; in assay [2], 9.85%; in assay [3], 13.4%.

As for `CC(Cc1ccc(Cl)cc1)Nc1nc(NC2CCCC2)nc(N2CCC(C#N)(c3ccccc3)CC2)n1` (stereo not given), the results for the inhibition in assay [1], in assay [2] and in assay [3] were 8.45%, 5.49% and -0.98%, respectively.

As to `CN(C)CC(=O)Nc1cccc(Nc2nccc(NCC(O)c3ccccc3)n2)c1` (stereo not given), the figures for the inhibition in assay [1], in assay [2] and in assay [3] were 1.36%, 0.33% and -0.94%, respectively.

With `CCNc1cc(C(=O)N[C@@H](Cc2ccccc2)[C@H](O)CNC(C)(C)Cc2ccccc2)cc(N2CCCC2=O)c1`, the figures for the inhibition in assay [1], in assay [2] and in assay [3] were 3.58%, 0.61% and 0.81%, respectively.

For `Cc1cccc(NC(=O)N(Cc2cc3cc(C)cc(C)c3[nH]c2=O)C2CC2)c1`, the figures for the inhibition in assay [1], in assay [2] and in assay [3] were 9.62%, 10.1% and 6.55%, respectively.

On to `O=C(Nc1ccncc1)c1cc(C(=O)Nc2ccncc2)cc([N+](=O)[O-])c1`, for which the inhibition is -0.17% in assay [1], -3.19% in assay [2] and -0.41% in assay [3].

For the compound `Oc1ccc(CCNCc2ccc(OCc3ccccc3)c(OCc3ccccc3)c2)cc1`, the inhibition was found to be 75% in assay [1], 76.6% in assay [2] and 68.5% in assay [3].

With `COc1cccc(CNC(=O)c2cccc(-c3cccc(CN4CCC(N5CCCC5)CC4)c3)n2)c1`, the inhibition amounted to 4.26% in assay [1], 4.42% in assay [2] and 6.93% in assay [3].

With `CC(C)(C(=O)Nc1ccc(N2CCC3(CCCN(CC4CC4)C3)CC2)c(Cl)c1)c1cccc(C(F)(F)F)c1`, the figures for the inhibition in assay [1], in assay [2] and in assay [3] were 0.2%, -0.12% and 1.72%, respectively.

For `COc1ccc(CN2CCCC(N3CC4(OC3=O)c3ccccc3-c3ccccc34)C2)c(O)c1` (stereo not given), the inhibition in assay [1] was 5.47%; in assay [2], 4.69%; in assay [3], 4.18%.

With `CC(C)C[C@@H](/C=N/NC(N)=O)NC(=O)[C@H](CC(C)C)NC(=O)[C@H](CC(C)C)NC(=O)OCc1ccccc1`, the results for the inhibition in assay [1], in assay [2] and in assay [3] were 5.02%, 6.9% and 4.41%, respectively.

In the case of `CCc1ccc(-n2c(=O)c3cccnc3n2CC(=O)NC2CCCC2)cc1`, the inhibition in assay [1] was 1.13%; in assay [2], -0.35%; in assay [3], -1.74%.

On to `Nc1nc(N)c2c(ccc3c2cnn3Cc2cccnc2)n1`, for which the inhibition stood at 39.8% in assay [1], 51.2% in assay [2] and 38.1% in assay [3].

In the case of `O=C(C=Cc1ccc(Cl)c(Cl)c1)NCCCCCN1CCC(CCNS(=O)(=O)c2ccc(Br)cc2)CC1`, the inhibition in assay [1] was 2.45%; in assay [2], 1.43%; in assay [3], 2.53%.

As for `COCCNCc1ccc(-c2ccc(CNc3ccc4ncccc4c3)cc2)cc1`, the values for the inhibition in assay [1], in assay [2] and in assay [3] were 2%, 4.18% and 1.36%, respectively.

As for `Cc1nnsc1C(=O)Nc1cccc(-c2cccc(-c3nc4ccccc4[nH]3)c2)c1`, the inhibition in assay [1] was -1.84%; in assay [2], 0.03%; in assay [3] it was -2.07%.

With `CN(C)Cc1cccc(-c2ccc(NC(=O)c3ccc4c(=O)n(Cc5cnn(C)c5)cnc4c3)cc2)c1`, the inhibition came to 1.78% in assay [1], 2.88% in assay [2] and 4.86% in assay [3].

Turning to `N#Cc1ccc(C=CC(=O)NC2CCC(CCN3CCc4ccc(-c5cnccn5)cc4CC3)CC2)cc1` (stereo not given), the inhibition worked out at 4.1% in assay [1], 2.97% in assay [2] and 0.59% in assay [3].

For `CC(Oc1ccc(Cl)cc1)C(=O)Nc1cc(C(F)(F)F)ccc1-n1cncn1` (stereo not given), the inhibition in assay [1] was 2.69%; in assay [2], 3.5%; in assay [3], 3.88%.

Regarding `COc1ccc2[nH]ccc(=NN=Cc3cccc(C)n3)c2c1`, the results for the inhibition in assay [1], in assay [2] and in assay [3] were 18.7%, 14.9% and 11.8%, respectively.

In the case of `COc1ccccc1C1CCN(C2CCC(NC(=O)/C=C/c3cc(F)cc(F)c3)CC2)CC1` (stereo not given), the inhibition in assay [1] was -1.84%; in assay [2] it was -1.17%; in assay [3], -2.6%.

As for `CCN1CCCC(CNC(=O)/C(=C/C=C/c2cc3cc(Cl)c(Cl)cc3[nH]2)OC)C1` (stereo not given), the inhibition in assay [1] was -0.41%; in assay [2], 1.17%; in assay [3], 1.2%.

For `N#Cc1ccc(C=NNc2nc3ccccc3[nH]2)cc1`, the inhibition in assay [1] is 3.61%; in assay [2], 1.98%; in assay [3], -0.11%.

Turning to `CCN(c1ccc(F)cc1)S(=O)(=O)c1cc(Br)cc2c1N(C(=O)C1CC1)CC2`, the inhibition was 0.4% in assay [1], 1.32% in assay [2] and 3.74% in assay [3].

For `Cc1[nH]c(C)c(-c2ccc(-c3ccc(C(F)(F)F)cc3C(F)(F)F)nc2)c(=O)c1Br`, the figures for the inhibition in assay [1], in assay [2] and in assay [3] were -0.49%, -2.4% and 0.14%, respectively.

With `COc1cc(C(=O)NC2CCc3ccccc32)cc(Cl)c1OC` (stereo not given), the inhibition was -4.04% in assay [1], -0.96% in assay [2] and -0.41% in assay [3].

As for `CN1CCN(c2ccnc3ccc(NC(=O)Cc4ccc5ccccc5c4)cc23)CC1`, the inhibition in assay [1] was 0.96%; in assay [2] it was 2.53%; in assay [3], 2.12%.

Turning to `CC(C)(C)Nc1nc(Nc2cccc([N+](=O)[O-])c2)nc(-n2ccnc2)n1`, the inhibition was 1.91% in assay [1], 1.9% in assay [2] and -1.47% in assay [3].

In the case of `O=C(Nc1ccc(Cl)cc1F)N[C@H]1CCN(CCCCCNC(=O)C2CC2c2ccc(Cl)c(Cl)c2)C1` (stereo not given in full), the figures for the inhibition in assay [1], in assay [2] and in assay [3] were 8.35%, 8.26% and 8.63%, respectively.

Turning to `c1ccc2c(NCCCCCCCCNc3ccnc4ccccc34)ccnc2c1`, the inhibition is -0.47% in assay [1], 0.85% in assay [2] and 1.12% in assay [3].

Turning to `CC(C)CCN(Cc1cncn1Cc1cccc(C(F)(F)F)c1)C(=O)c1ccccc1C#N`, the inhibition in assay [1] is -3.54%; in assay [2] it was -0.35%; in assay [3] it was 0.86%.

With `N=C(N)NC(=O)Nc1cc(Cl)c(Br)c(Cl)c1`, the inhibition in assay [1] was determined as 3%; in assay [2], 6.09%; in assay [3], 2.88%.

Usually inhibition stands for the relative decrease from the control value, in per cent.
